From PubChem BioAssay (EPA / NIEHS)
Results filed as inconclusive are left out. Active and inactive are the calls of the source. Rule for the calls, unless noted: active = hit-call score of the fitted dose curve at least 0.9, where 1 is the maximum; inconclusive = response in the unintended direction; inactive = score below 0.9.

Key:
[1] = molecular target: Nuclear receptor subfamily 1 group I member 3 (Homo sapiens) (UniProt Q14994); experiment: ATG_CAR_TRANS: Attagene TRANS-FACTORIAL HepG2 Assay for human Constitutive Androstane Receptor (CAR) (AID 2282969); settings: HepG2 Attagene TRANS-FACTORIAL CAR reporter;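 note: activators raise reporter mRNA above DMSO so AC50 marks induction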
Nuclear receptor subfamily 1 group I member 3 (Homo sapiens), sequence (Q14994 whole entry, looked up, the tested form may be a part): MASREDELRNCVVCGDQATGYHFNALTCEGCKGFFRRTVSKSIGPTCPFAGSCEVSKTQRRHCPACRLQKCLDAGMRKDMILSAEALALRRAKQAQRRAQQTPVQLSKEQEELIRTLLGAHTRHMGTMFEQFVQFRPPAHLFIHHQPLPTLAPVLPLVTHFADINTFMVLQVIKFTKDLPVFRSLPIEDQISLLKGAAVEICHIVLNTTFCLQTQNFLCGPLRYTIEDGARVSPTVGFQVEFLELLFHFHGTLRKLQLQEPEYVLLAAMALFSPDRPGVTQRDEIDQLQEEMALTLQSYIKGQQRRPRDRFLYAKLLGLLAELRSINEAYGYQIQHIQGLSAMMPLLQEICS
Procedure, shortened: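 Readout is reporter mRNA induction, quantified by fluorescent primer extension and capillary electrophoresis after RT-PCR. Cells were HepG2 transiently carrying chimeric NR-Gal4 constructs with GAL4-UAS reporters, treated for 24 h; activity scored upward from DMSO.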

[2] = molecular target: Estrogen receptor (Homo sapiens) (UniProt P03372); experiment: ATG_ERa_TRANS: Attagene TRANS-FACTORIAL HepG2 Assay for human Estrogen Receptor alpha (ERa) (AID 2282970); settings: HepG2 Attagene TRANS ERa GAL4 reporter, mRNA
Estrogen receptor (Homo sapiens), sequence (P03372 whole entry, looked up, the tested form may be a part): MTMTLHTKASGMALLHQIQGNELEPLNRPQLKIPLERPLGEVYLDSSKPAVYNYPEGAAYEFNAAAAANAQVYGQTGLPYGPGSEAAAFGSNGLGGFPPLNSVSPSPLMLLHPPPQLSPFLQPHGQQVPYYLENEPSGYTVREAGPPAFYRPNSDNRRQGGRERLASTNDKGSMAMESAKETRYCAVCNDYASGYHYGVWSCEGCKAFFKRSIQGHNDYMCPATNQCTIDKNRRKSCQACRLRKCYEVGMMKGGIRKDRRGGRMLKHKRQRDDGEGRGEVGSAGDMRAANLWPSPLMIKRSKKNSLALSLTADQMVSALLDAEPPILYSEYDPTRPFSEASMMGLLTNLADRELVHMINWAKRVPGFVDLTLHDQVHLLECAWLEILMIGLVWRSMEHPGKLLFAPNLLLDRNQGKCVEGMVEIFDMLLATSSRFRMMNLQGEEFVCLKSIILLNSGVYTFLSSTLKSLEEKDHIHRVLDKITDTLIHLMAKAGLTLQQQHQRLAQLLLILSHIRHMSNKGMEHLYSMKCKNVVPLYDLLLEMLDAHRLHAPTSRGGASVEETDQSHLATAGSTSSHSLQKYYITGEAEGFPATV
Procedure, shortened: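 Transactivation via ERa-Gal4 chimera in HepG2; 24 hour incubation; reporter mRNA detected by fluorescence RT-PCR and capillary electrophoresis.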

[3] = molecular target: Steroid hormone receptor ERR1 (Homo sapiens) (UniProt P11474); experiment: ATG_ERRa_TRANS: Attagene TRANS-FACTORIAL HepG2 Assay for human Estrogen-Related Receptor alpha (ERRa) (AID 2282971); settings: HepG2 Attagene TRANS reporter, ERRa transactivation
Steroid hormone receptor ERR1 (Homo sapiens), sequence (P11474 whole entry, looked up, the tested form may be a part): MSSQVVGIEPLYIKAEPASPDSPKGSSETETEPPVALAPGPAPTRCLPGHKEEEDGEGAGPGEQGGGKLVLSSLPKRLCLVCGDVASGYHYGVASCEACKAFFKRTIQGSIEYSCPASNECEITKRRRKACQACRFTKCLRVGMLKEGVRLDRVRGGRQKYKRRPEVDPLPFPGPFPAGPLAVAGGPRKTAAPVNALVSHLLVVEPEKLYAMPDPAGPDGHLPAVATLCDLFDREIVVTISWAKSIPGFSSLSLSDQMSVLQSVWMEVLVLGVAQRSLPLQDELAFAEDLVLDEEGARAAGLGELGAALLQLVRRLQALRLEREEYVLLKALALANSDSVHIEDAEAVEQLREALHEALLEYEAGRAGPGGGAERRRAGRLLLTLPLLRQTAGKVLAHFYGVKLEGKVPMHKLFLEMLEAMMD
Procedure, shortened: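 HepG2 cells were transiently transfected with multiple GAL4-UAS reporter units, then dosed with compound for 24 h. Total RNA was reverse-transcribed, reporter cDNA PCR-amplified and fluorescently labelled, and fragments resolved by capillary electrophoresis; induction was compared with DMSO.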

[4] = molecular target: X-box-binding protein 1 (Homo sapiens) (UniProt P17861); experiment: ATG_Xbp1_CIS: Attagene CIS-FACTORIAL HepG2 Assay for human X-box Binding Protein 1 (XBP1) (AID 2282972; active = hit-call score of the fitted dose curve at least 0.9, where 1 is the maximum; inactive = score below 0.9); settings: HepG2 XBP1 cis-element reporter, Attagene multiplex; actives raise or lower the signal
X-box-binding protein 1 (Homo sapiens), sequence (P17861 whole entry, looked up): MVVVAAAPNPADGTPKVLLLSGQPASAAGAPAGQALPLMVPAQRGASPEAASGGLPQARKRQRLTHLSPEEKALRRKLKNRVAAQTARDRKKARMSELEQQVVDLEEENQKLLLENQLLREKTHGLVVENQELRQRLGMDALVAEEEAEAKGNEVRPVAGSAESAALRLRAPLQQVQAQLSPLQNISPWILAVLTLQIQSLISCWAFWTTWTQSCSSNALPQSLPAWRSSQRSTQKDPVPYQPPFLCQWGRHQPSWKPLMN
Procedure, shortened: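 HepG2 cells transiently transfected with cis-regulated multiple reporter transcription units; endogenous transcription factor activity measured 24 hours after chemical dosing. Reporter mRNA quantified by RT-PCR, 6-FAM primer extension, HpaI digestion and capillary electrophoresis; bidirectional fitting versus DMSO.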

[5] = ATG_M_19_TRANS: Attagene TRANS-FACTORIAL HepG2 Assay for M19 Transcription Factor (Internal Marker) (AID 2282974); settings: HepG2 Attagene TRANS-FACTORIAL M19 internal marker reporter
Procedure, shortened: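 HepG2 cells transiently transfected with multiple GAL4-UAS reporter transcription units were exposed to chemicals for 24 h. Reporter mRNA was read by RT-PCR, 6-FAM primer extension, HpaI digestion and capillary electrophoresis; gain of signal fitted relative to DMSO.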

[6] = molecular target: Estrogen-related receptor gamma (Homo sapiens) (UniProt P62508); experiment: ATG_ERRg_TRANS: Attagene TRANS-FACTORIAL HepG2 Assay for human Estrogen-Related Receptor gamma (ERRg) (AID 2282977); settings: HepG2 Attagene TRANS reporter, ERRg transactivation;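 note: hits increase reporter signal over DMSO so potencies reflect activators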
Procedure, shortened: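 HepG2 cells transiently transfected with multiplexed GAL4-UAS reporter units driven by chimeric NR-Gal4 proteins; 24 h exposure. Reporter mRNA quantified by RT-PCR, fluorescent labelling, HpaI digestion and capillary electrophoresis; gain of signal vs DMSO.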

[7] = molecular target: Glucocorticoid receptor (Homo sapiens) (UniProt P04150); experiment: ATG_GR_TRANS: Attagene TRANS-FACTORIAL HepG2 Assay for human Glucocorticoid Receptor (GR) (AID 2282978); settings: HepG2 Attagene TRANS GR reporter, mRNA transcription;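 note: activators score as hits since higher reporter transcript over DMSO is fitted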
Glucocorticoid receptor (Homo sapiens), sequence (P04150 whole entry, looked up, the tested form may be a part): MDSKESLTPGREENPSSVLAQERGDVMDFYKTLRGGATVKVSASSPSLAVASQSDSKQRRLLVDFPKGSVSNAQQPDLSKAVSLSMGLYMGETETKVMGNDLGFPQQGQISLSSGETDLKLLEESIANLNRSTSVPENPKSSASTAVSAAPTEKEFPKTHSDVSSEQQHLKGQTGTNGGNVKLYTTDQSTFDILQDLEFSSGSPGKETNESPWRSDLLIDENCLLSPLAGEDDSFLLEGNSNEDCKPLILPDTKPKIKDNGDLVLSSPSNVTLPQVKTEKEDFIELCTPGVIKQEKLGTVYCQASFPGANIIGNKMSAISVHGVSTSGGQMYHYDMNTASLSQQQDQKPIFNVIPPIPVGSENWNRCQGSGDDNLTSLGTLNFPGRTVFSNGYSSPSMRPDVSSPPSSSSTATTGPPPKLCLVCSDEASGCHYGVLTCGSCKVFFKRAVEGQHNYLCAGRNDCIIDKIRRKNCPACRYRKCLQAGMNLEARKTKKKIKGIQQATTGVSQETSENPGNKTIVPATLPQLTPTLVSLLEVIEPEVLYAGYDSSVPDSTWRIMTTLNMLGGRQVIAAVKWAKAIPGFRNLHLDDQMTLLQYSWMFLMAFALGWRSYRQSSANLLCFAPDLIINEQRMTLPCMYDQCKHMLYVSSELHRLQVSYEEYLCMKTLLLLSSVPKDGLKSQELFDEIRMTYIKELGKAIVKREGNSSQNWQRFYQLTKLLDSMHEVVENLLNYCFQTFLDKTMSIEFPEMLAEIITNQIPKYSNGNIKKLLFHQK
Procedure, shortened: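 HepG2 cells transiently transfected with multiplexed reporter units in which chimeric NR-GAL4 proteins drive GAL4-UAS reporters; 24 h compound exposure. Reporter mRNA measured by RT-PCR, 6-FAM labelling, HpaI digestion and capillary electrophoresis; gain-of-signal fitted versus DMSO.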

[8] = molecular target: Bile acid receptor (Homo sapiens) (UniProt Q96RI1); experiment: ATG_FXR_TRANS: Attagene TRANS-FACTORIAL HepG2 Assay for Farnesoid X Receptor (FXR) (AID 2282979); settings: HepG2 Attagene TRANS FXR-GAL4 reporter transcription;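 note: hits raise reporter mRNA above DMSO so AC50 marks FXR activation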
Bile acid receptor (Homo sapiens), sequence (Q96RI1 whole entry, looked up, the tested form may be a part): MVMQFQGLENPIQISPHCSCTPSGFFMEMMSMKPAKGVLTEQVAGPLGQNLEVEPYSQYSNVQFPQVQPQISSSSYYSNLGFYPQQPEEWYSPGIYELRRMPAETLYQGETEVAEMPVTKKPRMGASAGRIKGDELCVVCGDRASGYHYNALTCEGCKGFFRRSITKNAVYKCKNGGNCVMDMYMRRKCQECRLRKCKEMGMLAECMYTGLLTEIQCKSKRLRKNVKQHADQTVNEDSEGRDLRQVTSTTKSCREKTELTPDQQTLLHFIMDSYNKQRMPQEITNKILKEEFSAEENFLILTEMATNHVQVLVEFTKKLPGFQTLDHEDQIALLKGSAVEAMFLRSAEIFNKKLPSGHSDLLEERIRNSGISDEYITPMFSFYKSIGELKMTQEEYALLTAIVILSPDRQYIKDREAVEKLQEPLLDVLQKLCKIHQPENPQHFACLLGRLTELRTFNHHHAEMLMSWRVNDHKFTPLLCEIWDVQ
Procedure, shortened: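 Chimeric FXR-GAL4 activity in transiently transfected human HepG2 liver cells is scored as induction of reporter mRNA after 24 h of dosing. Detection uses RT-PCR with fluorescent labelling and capillary electrophoresis, with DMSO serving as baseline.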

[9] = molecular target: Oxysterols receptor LXR-alpha (Homo sapiens) (UniProt Q13133); experiment: ATG_LXRa_TRANS: Attagene TRANS-FACTORIAL HepG2 Assay for human Liver X Receptor alpha (LXRa) (AID 2282980); settings: HepG2 Attagene TRANS reporter, LXRa transactivation
Oxysterols receptor LXR-alpha (Homo sapiens), sequence (Q13133 whole entry, looked up): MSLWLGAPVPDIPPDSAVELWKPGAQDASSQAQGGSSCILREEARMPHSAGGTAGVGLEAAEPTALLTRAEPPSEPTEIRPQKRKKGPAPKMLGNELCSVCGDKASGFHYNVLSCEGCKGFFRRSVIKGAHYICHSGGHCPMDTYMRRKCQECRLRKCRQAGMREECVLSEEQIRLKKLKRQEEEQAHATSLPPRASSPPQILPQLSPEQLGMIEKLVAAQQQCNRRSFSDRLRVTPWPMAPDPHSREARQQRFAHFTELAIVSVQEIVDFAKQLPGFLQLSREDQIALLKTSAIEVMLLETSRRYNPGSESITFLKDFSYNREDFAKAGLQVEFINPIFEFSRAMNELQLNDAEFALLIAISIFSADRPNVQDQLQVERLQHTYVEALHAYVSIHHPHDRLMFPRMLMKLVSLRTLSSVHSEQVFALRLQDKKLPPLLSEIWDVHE
Procedure, shortened: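 Transient HepG2 transfectants, 24 h dosing, RT-PCR/CE mRNA reporter quantitation; gain-of-signal vs DMSO.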

[10] = molecular target: Oxysterols receptor LXR-beta (Homo sapiens) (UniProt P55055); experiment: ATG_LXRb_TRANS: Attagene TRANS-FACTORIAL HepG2 Assay for human Liver X Receptor beta (LXRb) (AID 2282981); settings: HepG2 Attagene TRANS GAL4-LXRb reporter, mRNA
Procedure, shortened: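 Transient transfection HepG2 (multiplexed RTUs, GAL4-UAS); NR-Gal4 chimera; 24 h exposure; RNA → RT-PCR → 6-FAM primer extension → HpaI → CE; increase vs DMSO.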

[11] = molecular target: Hepatocyte nuclear factor 4-alpha (Homo sapiens) (UniProt P41235); experiment: ATG_HNF4a_TRANS: Attagene TRANS-FACTORIAL HepG2 Assay for human Hepatocyte Nuclear Factor 4 alpha (HNF4a) (AID 2282982); settings: HepG2 HNF4a transactivation reporter, mRNA readout
Hepatocyte nuclear factor 4-alpha (Homo sapiens), sequence (P41235 whole entry, looked up, the tested form may be a part): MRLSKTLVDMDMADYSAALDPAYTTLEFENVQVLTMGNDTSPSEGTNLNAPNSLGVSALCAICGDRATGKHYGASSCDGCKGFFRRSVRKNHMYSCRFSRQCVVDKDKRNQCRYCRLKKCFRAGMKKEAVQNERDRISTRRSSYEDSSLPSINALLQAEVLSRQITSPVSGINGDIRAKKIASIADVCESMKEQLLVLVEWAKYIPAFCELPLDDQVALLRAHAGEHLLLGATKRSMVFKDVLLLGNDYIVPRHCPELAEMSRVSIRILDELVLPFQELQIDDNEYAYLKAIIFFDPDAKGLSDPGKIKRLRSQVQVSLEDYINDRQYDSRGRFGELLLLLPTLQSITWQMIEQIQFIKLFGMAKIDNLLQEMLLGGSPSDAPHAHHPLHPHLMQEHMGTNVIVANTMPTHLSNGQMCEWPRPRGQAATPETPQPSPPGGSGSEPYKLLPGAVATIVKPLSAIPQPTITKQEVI
Procedure, shortened: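 Readout is fluorescent reporter-transcript fragments resolved by capillary electrophoresis after RT-PCR from HepG2 cells dosed for 24 h. Cells carried transfected GAL4-UAS reporter constructs measuring exogenous NR-GAL4 chimera activity; DMSO served as baseline.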

[12] = ATG_M_32_TRANS: Attagene TRANS-FACTORIAL HepG2 Assay for M32 Transcription Factor (Internal Marker) (AID 2282984); settings: HepG2 Attagene TRANS M32 internal marker reporter;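 note: transcript level of a background control reporter unit measured by RT-PCR and capillary electrophoresis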
Procedure, shortened: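 Measures reporter mRNA induction in human HepG2 liver cells after 24 h chemical treatment. Transcripts from transiently transfected GAL4-UAS reporter units are amplified, fluorescently labelled and sized by capillary electrophoresis; gain of signal relative to DMSO.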

[13] = molecular target: Transcriptional activator Myb (Homo sapiens) (UniProt P10242); experiment: ATG_Myb_CIS: Attagene CIS-FACTORIAL HepG2 Assay for human Myeloblastosis (Myb) Proto-Oncogene Transcription Factor (AID 2282986; active = hit-call score of the fitted dose curve at least 0.9, where 1 is the maximum; inactive = score below 0.9); settings: HepG2 Attagene CIS-FACTORIAL Myb reporter transcription; actives raise or lower the signal
Procedure, shortened: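 HepG2 cells were transiently transfected with cis-regulated multiple reporter transcription units reflecting endogenous Myb activity, then exposed to compound for 24 hours. Reporter mRNA was measured by RT-PCR with capillary electrophoresis; bidirectional fitting versus DMSO baseline.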

[14] = molecular target: Nuclear respiratory factor 1 (Homo sapiens) (UniProt Q16656); experiment: ATG_NRF1_CIS: Attagene CIS-FACTORIAL HepG2 Assay for human Nuclear Respiratory Factor 1 (NRF1) Orphan Gene (AID 2282987; active = hit-call score of the fitted dose curve at least 0.9, where 1 is the maximum; inactive = score below 0.9); settings: HepG2 NRF1 cis-element reporter, Attagene multiplex; actives raise or lower the signal
Procedure, shortened: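 HepG2 cells transiently transfected with multiple reporter transcription units under cis-regulatory promoter control, so endogenous transcription-factor activity is read. After 24 h compound exposure, reporter mRNA quantified by RT-PCR, fluorescent labelling, HpaI digestion and capillary electrophoresis; bidirectional fitting versus DMSO.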

[15] = ATG_NFI_CIS: Attagene CIS-FACTORIAL HepG2 Assay for human Nuclear Factor I (NFI) (AID 2282989; active = hit-call score of the fitted dose curve at least 0.9, where 1 is the maximum; inactive = score below 0.9); settings: HepG2 cis-regulatory reporter, NFI response element transcription; actives raise or lower the signal
Procedure, shortened: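 Reporter transcription driven by endogenous transcription factors in HepG2 cells; 24 h treatment. Quantitation by labelled RT-PCR fragments on capillary electrophoresis, gain- or loss-of-signal relative to DMSO.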

[16] = molecular target: Myc proto-oncogene protein (Homo sapiens) (UniProt P01106); experiment: ATG_Myc_CIS: Attagene CIS-FACTORIAL HepG2 Assay for human Myelocytomatosis (Myc) Proto-Oncogene Transcription Factor (AID 2282990; active = hit-call score of the fitted dose curve at least 0.9, where 1 is the maximum; inactive = score below 0.9); settings: HepG2, Attagene cis-reporter transcription factor activity; actives raise or lower the signal
Myc proto-oncogene protein (Homo sapiens), sequence (P01106 whole entry, looked up, the tested form may be a part): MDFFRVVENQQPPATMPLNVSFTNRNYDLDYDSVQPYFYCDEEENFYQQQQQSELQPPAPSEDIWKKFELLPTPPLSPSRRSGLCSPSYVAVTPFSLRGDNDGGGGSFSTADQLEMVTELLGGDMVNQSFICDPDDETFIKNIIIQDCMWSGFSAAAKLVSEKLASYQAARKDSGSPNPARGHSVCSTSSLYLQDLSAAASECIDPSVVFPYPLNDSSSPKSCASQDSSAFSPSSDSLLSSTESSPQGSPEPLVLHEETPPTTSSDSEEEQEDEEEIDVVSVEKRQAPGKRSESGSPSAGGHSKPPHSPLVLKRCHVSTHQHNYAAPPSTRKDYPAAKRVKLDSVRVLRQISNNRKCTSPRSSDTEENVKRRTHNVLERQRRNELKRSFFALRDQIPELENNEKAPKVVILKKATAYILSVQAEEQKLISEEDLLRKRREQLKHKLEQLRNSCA
Procedure, shortened: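 After 24 h chemical treatment of HepG2 cells carrying multiplexed cis-regulated reporter constructs, reporter transcripts quantified by RT-PCR and capillary electrophoresis of fluorescent fragments. Gain or loss fitted against DMSO baseline.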

[17] = ATG_M_06_TRANS: Attagene TRANS-FACTORIAL HepG2 Assay for M06 Transcription Factor (Internal Marker) (AID 2282983); settings: HepG2 Attagene TRANS M06 internal marker reporter;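 note: reporter transcript level by RT-PCR then capillary electrophoresis fluorescence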
Procedure, shortened: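 Measured by capillary electrophoresis of fluorescently labelled RT-PCR products, this endpoint reflects reporter mRNA in HepG2 cells harbouring exogenous NR-GAL4 reporter constructs after 24 h exposure, with DMSO as baseline.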

[18] = molecular target: Nuclear receptor subfamily 4 group A member 2 (Homo sapiens) (UniProt P43354); experiment: ATG_NURR1_TRANS: Attagene TRANS-FACTORIAL HepG2 Assay for human Nuclear Receptor Related Protein 1 (NURR1) (AID 2282985); settings: HepG2 Attagene TRANS reporter, mRNA readout
Nuclear receptor subfamily 4 group A member 2 (Homo sapiens), sequence (P43354 whole entry, looked up, the tested form may be a part): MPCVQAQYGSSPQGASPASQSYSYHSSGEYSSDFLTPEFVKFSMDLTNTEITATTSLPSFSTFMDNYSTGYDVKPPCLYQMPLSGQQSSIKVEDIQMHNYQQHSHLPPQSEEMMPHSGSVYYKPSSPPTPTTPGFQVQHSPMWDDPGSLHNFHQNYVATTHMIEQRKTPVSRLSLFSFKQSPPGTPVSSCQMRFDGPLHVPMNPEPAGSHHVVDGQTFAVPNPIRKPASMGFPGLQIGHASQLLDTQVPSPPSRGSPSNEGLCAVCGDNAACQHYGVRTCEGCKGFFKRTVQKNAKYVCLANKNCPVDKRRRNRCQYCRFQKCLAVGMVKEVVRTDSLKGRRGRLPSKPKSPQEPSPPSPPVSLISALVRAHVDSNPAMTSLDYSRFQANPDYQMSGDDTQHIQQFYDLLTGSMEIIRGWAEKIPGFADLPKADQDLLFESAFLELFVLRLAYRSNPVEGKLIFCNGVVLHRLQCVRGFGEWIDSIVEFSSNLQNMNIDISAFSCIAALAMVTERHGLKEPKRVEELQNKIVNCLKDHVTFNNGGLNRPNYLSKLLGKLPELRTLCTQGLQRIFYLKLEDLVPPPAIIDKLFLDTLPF
Procedure, shortened: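 Transient transfection of HepG2, human liver cells, with multiple GAL4-UAS reporter transcription units. Cells dosed 24 h, RNA isolated, reverse-transcribed, PCR-amplified, FAM-labelled, HpaI-digested, sized by capillary electrophoresis. DMSO served as negative control.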

[19] = ATG_GAL4_TRANS: Attagene TRANS-FACTORIAL HepG2 Assay for GAL4 (Internal Marker) (AID 2282976); settings: HepG2 Attagene TRANS GAL4 internal marker reporter
Procedure, shortened: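 Fluorescence from capillary electrophoresis of labelled RT-PCR products quantifies reporter mRNA induction after 24 h dosing of HepG2 cells carrying transfected GAL4-UAS reporter transcription units. Vehicle DMSO serves as baseline.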

[20] = molecular target: Androgen receptor (Homo sapiens) (UniProt P10275); experiment: ATG_AR_TRANS: Attagene TRANS-FACTORIAL HepG2 Assay for human Androgen Receptor (AR) (AID 2282973); settings: HepG2 Attagene TRANS-FACTORIAL AR reporter transcription
Procedure, shortened: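 Transfected HepG2, 24 h treatment, chimeric NR-Gal4 driving GAL4-UAS reporters. mRNA induction by RT-PCR/capillary electrophoresis fluorescence; DMSO as negative control and baseline.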

Measured: AC50

OC(Cc1ccccc1Cl)(Cn1cncn1)C1(Cl)CC1 (configuration not stated)
inactive: [1] | [3] | [4] | [5] | [6] | [7] | [8] | [9] | [10] | [11] | [12] | [13] | [14] | [15] | [16]
active: [2] 13.7 µM

CN(C)c1ccc(N=O)cc1
inactive: [1] | [2] | [3] | [4] | [6] | [7] | [8] | [10] | [11] | [17] | [12] | [18] | [13] | [14] | [15] | [16]

O=C(NC(=O)c1c(F)cccc1F)Nc1ccc(Cl)cc1
inactive: [1] | [2] | [4] | [5] | [8] | [9] | [11] | [17] | [12] | [18] | [14] | [15] | [16]

O=C(O)COc1ccc(Cl)cc1
inactive: [1] | [2] | [3] | [4] | [5] | [19] | [6] | [7] | [9] | [10] | [11] | [17] | [12] | [13] | [14] | [15] | [16]

Cc1ccccc1OP(=O)(Oc1ccccc1)Oc1ccccc1
active: [2] 3.57 µM | [18] 25.2 µM
inactive: [1] | [3] | [4] | [5] | [19] | [7] | [8] | [9] | [12] | [13] | [15] | [16]

Cc1cc(-c2cc(C)c(N)c(C)c2)cc(C)c1N
inactive: [1] | [2] | [4] | [5] | [7] | [9] | [12] | [18] | [13] | [14] | [15] | [16]

CN(C1CCCCC1)C1CCCCC1
inactive: [1] | [2] | [4] | [20] | [5] | [7] | [11] | [17] | [12] | [13] | [14] | [15] | [16]

Nc1nc(N)nc(Cl)n1
inactive: [1] | [2] | [4] | [5] | [19] | [10] | [11] | [12] | [13] | [14] | [15] | [16]

CS(=O)(=O)c1ccc(C(=O)C2C(=O)CCCC2=O)c(Cl)c1COCC(F)(F)F
inactive: [1] | [2] | [4] | [5] | [19] | [6] | [7] | [9] | [10] | [17] | [12] | [13] | [14] | [15]
